The results in this text go back to PubChem BioAssay (NCATS).

The target of the assay is Atrial natriuretic peptide receptor 1 (Homo sapiens) (UniProt P16066). Briefly: Natriuretic polypeptide receptor (hNpr1) antagonism - Pilot CMLD screen (AID 1347052).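 Further: HEK293 cells with hNpr1 stimulated by hNppA peptide at 0.1 nM; cGMP level read as GloSensor luciferase luminescence after agonist stimulation; series mostly up to about 9.2 µM.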

Each structure is given as a SMILES string. Results filed as inconclusive are left out. Entries that show only a call come without a potency. The source made the active and inactive calls. The call rests on the fitted dose curve.

Sequence of Atrial natriuretic peptide receptor 1 (Homo sapiens) (P16066 whole entry, looked up): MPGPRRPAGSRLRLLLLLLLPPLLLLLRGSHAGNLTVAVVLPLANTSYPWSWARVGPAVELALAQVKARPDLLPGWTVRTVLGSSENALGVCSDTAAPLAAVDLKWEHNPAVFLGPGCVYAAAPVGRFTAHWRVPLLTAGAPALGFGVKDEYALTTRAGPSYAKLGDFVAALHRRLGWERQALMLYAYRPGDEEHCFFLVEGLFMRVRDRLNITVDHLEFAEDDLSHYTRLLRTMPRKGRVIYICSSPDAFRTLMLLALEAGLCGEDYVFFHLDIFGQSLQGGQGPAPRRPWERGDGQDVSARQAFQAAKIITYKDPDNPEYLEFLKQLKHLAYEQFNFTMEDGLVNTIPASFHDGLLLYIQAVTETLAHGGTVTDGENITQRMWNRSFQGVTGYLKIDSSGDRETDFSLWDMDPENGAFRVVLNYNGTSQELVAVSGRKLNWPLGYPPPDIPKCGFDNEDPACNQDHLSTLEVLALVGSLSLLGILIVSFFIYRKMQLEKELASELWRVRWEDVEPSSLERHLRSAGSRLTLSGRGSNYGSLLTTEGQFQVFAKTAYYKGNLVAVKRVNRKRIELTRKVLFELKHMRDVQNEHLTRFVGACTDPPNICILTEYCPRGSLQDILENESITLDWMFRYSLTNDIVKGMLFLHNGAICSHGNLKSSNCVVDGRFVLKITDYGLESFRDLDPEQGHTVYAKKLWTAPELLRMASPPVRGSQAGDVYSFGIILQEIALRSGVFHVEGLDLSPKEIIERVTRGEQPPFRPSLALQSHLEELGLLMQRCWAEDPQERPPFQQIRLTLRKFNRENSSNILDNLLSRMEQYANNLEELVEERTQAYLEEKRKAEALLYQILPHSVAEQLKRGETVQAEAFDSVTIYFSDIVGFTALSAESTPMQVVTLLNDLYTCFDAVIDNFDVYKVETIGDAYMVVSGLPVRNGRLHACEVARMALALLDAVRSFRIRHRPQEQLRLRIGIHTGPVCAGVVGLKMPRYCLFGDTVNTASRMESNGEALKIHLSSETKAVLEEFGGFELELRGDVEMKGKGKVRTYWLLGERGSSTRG

With `COC(=O)C1=C(C)N(Cc2ccccc2)C(=NCCc2cccs2)NC1c1cccc(C(F)(F)F)c1` (stereo not given), the Potency entry is “inactive”. Under `CCN1C(=NCc2cccc(Cl)c2)NC(c2cccc(C(F)(F)F)c2)C(C(=O)OC)=C1C` (stereo not given) stands “inactive”; under `CC(CCN1CCCCc2nc(C)c(C)cc21)=NO[C@H](C)CN1CCCc2nc(C)c(C)cc21`, “inactive”; under `CN1c2ccccc2[C@@]2(O)C(=O)[C@@]1(C)[C@H]1Cc3ccccc3[C@H]12`, “inactive”. As for `COCOc1ccc(Br)cc1C(=O)C=Cc1ccc2c(c1)OCO2`, the Potency result is “inactive”. Consider `COC1=C[C@H](C(=O)NC2CCN(Cc3ccccc3)CC2)C(C)C(c2ccccc2)CC1=O` (stereo not given in full), for which the Potency result is “inactive”.

As to `CC(CCN1CCCc2nc(C)c(C)cc21)=NO[C@H](C)c1cn([C@H](CO)Cc2ccccc2)nn1`, the Potency result is “inactive”. Consider `CC(CCN1CCCc2nc(C)c(C)cc21)=NO[C@@H](C)CN1CCCCc2nc(C)c(C)cc21`, for which the Potency result was “inactive”. With `Cc1ccccc1Nc1oc(-c2ccccc2)nc1-c1cccc2ccccc12`, the Potency result is “inactive”.

On to `COc1ccc([C@@H](NC(=O)C(F)(F)F)C2CCCC=C2c2ccccc2)cc1OC` (stereo not given in full), for which the Potency result was “inactive”.
